Assay outcomes from PubChem.
FBW7 act: activators of human E3 ligase FBW7. hit rate 0.13% among 650,000. AlphaScreen FBW7–phospho-cyclin E peptide binding, activator screen. normalized activity (activation), % at 26.1 µM; in the data active means normalized activity above about 1.9%;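 further: purified mutant Fbw7 with reduced substrate affinity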
GPR151 ag: human GPR151 activation. PathHunter beta-arrestin GPR151 cells, luminescence. activation, % at 11.2 µM. hit rate 1% among 650,000. AID 1508602; in the data active means activation above about 4.9%
MITF primary: inhibitors of human MITF; hit rate 0.91% among 650,000; inhibition, % at 2.6 µM; AID 1259374; AlphaScreen MITF homodimerization, bead proximity signal; in the data active means inhibition above about 50%
Target sequence (O75030 whole entry, looked up): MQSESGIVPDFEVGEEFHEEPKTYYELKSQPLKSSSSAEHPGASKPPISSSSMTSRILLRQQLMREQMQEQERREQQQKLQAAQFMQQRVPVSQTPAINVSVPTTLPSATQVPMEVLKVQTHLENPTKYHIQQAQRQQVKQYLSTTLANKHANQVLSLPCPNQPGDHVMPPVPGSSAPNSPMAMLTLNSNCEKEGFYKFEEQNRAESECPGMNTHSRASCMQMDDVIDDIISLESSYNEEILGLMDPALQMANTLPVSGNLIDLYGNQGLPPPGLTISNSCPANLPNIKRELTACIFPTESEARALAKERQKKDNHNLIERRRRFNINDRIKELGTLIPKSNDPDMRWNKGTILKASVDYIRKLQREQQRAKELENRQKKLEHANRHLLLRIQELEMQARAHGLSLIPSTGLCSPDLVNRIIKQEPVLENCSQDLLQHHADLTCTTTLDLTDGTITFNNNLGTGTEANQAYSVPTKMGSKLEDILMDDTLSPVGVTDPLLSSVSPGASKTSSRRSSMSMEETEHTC
TEAD-YAP block: TEAD-YAP interaction inhibition; HEK-TIYL cells, TEAD-Gal4/YAP UAS-luciferase luminescence; hit rate 1.4% among 640,000; inhibition, % at 9.12 µM; AID 1259422; in the data active means inhibition above about 32%
GPR151 conf act: confirmation of human GPR151 activators; shares compounds with GPR151 ag; GPR151 PathHunter beta-arrestin cells, luminescence, 90 min; % of EA-reagent control over plate median; activation, % at 11.2 µM; 6,700 tested, under 10 active; AID 1508609;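 active means mean percent activation across replicates above the confirmation screen cutoff of 4.91%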
GPR119 counter: GPR119 activation, counter-screen for GPR151 activators; shares compounds with GPR151 ag; GPR119 PathHunter beta-arrestin cells, luminescence, 90 min; 0 = compound-well median, 100 = enzyme-acceptor control; activation, % at 11.2 µM; hit rate 0.3% among 6,700;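 active means mean percent activation in the counterscreen above 29.09%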;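 further: counterscreen on off-target GPR119 to flag nonselective hits from the GPR151 activator screen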
Hits are given with their value; – = inactive; · = no result shown; ! = not active in a repeat. Sampled rows, rich in hits. Any-hit rate of the full collection: about 3.4%.

SMILES	FBW7 act	GPR151 ag	MITF primary	TEAD-YAP block	GPR151 conf act	GPR119 counter
Cc1cncc2c(S(=O)(=O)N3CC[C@H](NC(=O)CN)C3)cccc12	–	6.1	–	–	–	–
CCCOC(=O)C1=C(C)NC(=O)NC1c1ccc(F)c(Br)c1 (centres undefined)	–	–	–	–	·	·
COC(=O)C(O)(c1ccc(NCc2ccccc2)cc1)C(F)(F)F (centres undefined)	–	–	–	–	·	·
Cc1cccc(NC(=O)c2nccnc2C(=O)O)c1C	–	–	–	–	·	·
COCCn1c(=NC(=O)Cc2ccccc2)sc2cc(OC)ccc21	–	–	–	–	·	·
COc1ccccc1CN1CCC2(CCC(CNC(=O)c3ccn(C)n3)O2)CC1 (centres undefined)	–	6.4	–	–	–	–
C[C@H]1C(=O)N2CCN(Cc3ccc(F)c(F)c3)C[C@@H]2C(=O)N1C	–	6.8	–	–	–	–
Cc1c(Cl)ccc2sc(N3CCN(C(=O)c4ccc(F)cc4)CC3)nc12	–	–	–	–	·	·
O=C(c1ccccc1F)N1CCC(O)(c2cccnc2)CC1	–	–	–	–	·	·
CC1(C)CC(=O)C2=C(C1)N(c1ccc(Cl)cc1)C(N)=C(C#N)C2c1ccc2c(c1)OCO2 (centres undefined)	–	14	–	–	–	–
CC1(C)COP(=O)(C(Nc2ccccc2)c2ccccc2)OC1 (centres undefined)	–	–	–	–	·	·
O=C(c1cc(-c2cccc(Cl)c2)nc2ccccc12)N1CCOCC1	–	11	–	–	–	–
CCCNc1cc(Nc2ccncn2)nc(N)n1	–	18	–	–	–	–
O=[N+]([O-])c1ccc(C2Nc3ccccc3S(=O)(=O)N2Cc2ccccc2)cc1 (centres undefined)	–	6.7	–	–	–	–
Cc1c(NC(=O)CSc2nc3ccc(NC(=O)c4ccccc4)cc3s2)c(=O)n(-c2ccccc2)n1C	–	–	–	–	·	·
CCOC(=O)c1c(SC)sc(C(C)=O)c1C	–	–	–	–	·	·
CC(=O)C1=C(O)C(=O)N(Cc2cccnc2)C1c1ccc(O)cc1 (centres undefined)	–	5.4	–	–	–	–
O=C1OC(c2ccccc2Br)=N/C1=C\c1ccc(Br)cc1	–	–	–	–	·	·
CCCCC[C@H](O)/C=C/[C@H]1C=CC(=O)[C@@H]1CCCCCCC(=O)OCC	·	4.9	–	·	–	–
COCCCN1C(=O)C(=O)/C(=C(\O)c2ccccc2)C1c1ccc(C(C)C)cc1 (centres undefined)	–	5.3	–	–	–	–
Cc1ccc(S(=O)(=O)N2CCN3C(=O)[C@H](C)NC(=O)[C@H]3C2)cc1	–	–	–	–	·	·
COc1ccccc1CNc1ccc(C(=O)Nc2ccc(C(C)C)cc2)cc1[N+](=O)[O-]	–	–	–	–	·	·
COc1ccccc1C(=O)Oc1coc(CSc2ncccn2)cc1=O	–	–	–	–	·	·
CCS(=O)(=O)N1CCN(Cc2ccc(OC)c(OCc3ccccc3)c2)CC1	–	–	–	–	·	·
O=S(=O)(c1ccc(F)cc1)n1nc(C(F)(F)F)c2cnccc21	–	5.3	–	–	–	–
SMILES	FBW7 act	GPR151 ag	MITF primary	TEAD-YAP block	GPR151 conf act	GPR119 counter
COc1cc([N+](=O)[O-])ccc1N=C1NC(=O)CS1	–	–	–	–	·	·
O=C(CCCn1c(=S)[nH]c2ccccc2c1=O)Nc1cccc2c1CCCC2	–	5.5	–	–	–	–
CCOc1ccc(/C=C2\Oc3c(ccc(O)c3CN3CCN(CCO)CC3)C2=O)cc1	–	–	–	–	·	·
O=C(Nc1nnc(N2CCCC2)s1)Nc1ccccc1Br	–	5.5	–	–	–	–
CSc1ncccc1C(=O)OCCOc1ccc(Br)cc1	–	6.3	–	–	–	–
c1cc(-c2cncc(N3CCOCC3)c2)nc(Nc2ccc(-n3cncn3)cc2)n1	–	–	–	–	·	·
O=C(/C=C\c1ccc([N+](=O)[O-])cc1)Nc1nnc(-c2ccccc2)o1	–	–	–	–	·	·
CS(=O)(=O)N(Cc1ccco1)C1CCN(CCc2cccs2)CC1	–	–	–	–	·	·
C/C(=N\NC(=O)c1ccc(N2CCCC2=O)cc1)c1ccccn1	–	9.1	–	–	–	–
C=CCc1c(NCc2ccccc2)nc(C)nc1NCc1ccccc1	–	–	–	–	·	·
CCN=C1SC(CC(=O)Nc2sc(C)c(C)c2C(=O)OC)C(=O)N1CC (centres undefined)	–	6.0!	–	–	–	–
COc1ccc(C(=O)Nc2c(C)csc2C(=O)O)cc1	–	4.9	–	–	–	–
CCN1CCN(C(=O)c2nc(-c3cccc(F)c3)n3c2CCCCC3)CC1	–	5.5	–	–	–	–
O=c1nc(SCc2c(F)cccc2Cl)c2c(n1CCCO)CCCC2	–	5.1	–	–	–	–
CN(C)c1ccc(C(=O)Nc2cc(C(N)=O)c(Cl)cc2Cl)cc1	–	–	–	–	·	·
CC1=C2C(O)C(=O)OC3CC4C(C)(C)C(=O)C=C[C@]4(C)C(CC1)[C@]23C (some centres undefined)	–	6.0	–	–	–	–
CCCNc1nc(Nc2ccc(C(F)(F)F)cc2)nc(N(CC)CC)n1	–	–	–	–	·	·
COc1ccc(NC(=O)c2sc3nc4c(cc3c2N)C(=O)CCC4)cc1	–	10	–	–	–	–
Cc1ccc(C(=O)c2ccccc2)cc1[N+](=O)[O-]	–	8.7	–	–	–	–
CCCCC(c1nnnn1Cc1ccco1)N1CCN(C(=O)c2ccco2)CC1 (centres undefined)	–	20	–	–	–	–
CCC(C)N1C(=O)/C(=C\c2ccco2)SC1=S (centres undefined)	–	8.1	–	–	–	–
Cc1cnn(C(=S)NCc2ccco2)c1	–	5.1	–	–	–	–
CC(C)n1c(C(F)(F)F)nc2ccccc21	–	5.2	–	–	–	–
CN(CCc1cnn(C)c1)Cc1ccc(OCC(O)CN(C)Cc2ccccc2)cc1 (centres undefined)	–	–	–	–	·	·
COc1ccc(C2CC(=O)C3=C(C2)NC(C)=C(C(=O)OC2CCCC2)C3c2ccccc2C)cc1OC (centres undefined)	–	5.3	–	–	–	–
SMILES	FBW7 act	GPR151 ag	MITF primary	TEAD-YAP block	GPR151 conf act	GPR119 counter
Cc1cc(C(=O)CSc2nc(N)cc(=O)[nH]2)c(C)n1Cc1cccs1	–	–	–	–	·	·
Cc1nc(CC(=O)N2CCCC(CCC(=O)N(C)CCc3ccccn3)C2)cs1 (centres undefined)	–	–	–	–	·	·
CNC1CC(=O)N(C2CCCCC2)C1=O (centres undefined)	–	–	–	–	·	·
CCNC(=O)Nc1ccc(-n2nnc3cc(C(F)(F)F)cnc32)cc1	–	–	–	–	·	·
COCc1cccc(-c2ccc(C(=O)N3CCN(C)CC3)c(N(C)C)n2)c1	–	–	–	–	·	·
COc1cc2nc(Cl)nc(NCc3cccc(C(F)(F)F)c3)c2cc1OC	–	–	–	–	·	·
COc1cccc(N2C(=O)NC(=O)/C(=C/c3ccc(O)c(O)c3)C2=O)c1	–	5.1	–	–	–	–
